Experimental data reported in PubChem BioAssay (NCI).
Compounds without any hit were thinned out: in the full panel of roughly 83,000, 20% have a hit.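 The endpoint reported here, percent growth, reads 100 for growth as untreated, 0 for no net growth and -100 for all cells dead.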 Activity calls are given as the source filed them. Rule for the calls: active = growth percent below 10; inactive = the rest.

system: SK-MEL-28 melanoma; assay: NCI-60 one-dose screen, 48 h (100 = growth as untreated, 0 = no growth, -100 = all killed); conditions: 10 µM

Question: Which growth does the source give for `CCOc1ccccc1CN1CCc2nc3cc(C(C)(C)C)[nH]n3c(=O)c2C1` here?
Answer: Its growth is 112% (inactive).

Question: Which growth does the source give for `COc1ccc2sc(N(Cc3cccnc3)C(=O)c3ccc(C#N)cc3)nc2c1` here?
Answer: Its growth is 50.2% (inactive).

Question: Which growth does the source give for `COc1cc(/C=C2\CN(S(=O)(=O)c3ccccc3)C/C(=C\c3cc(CN4CCCC4)c(O)c(OC)c3)C2=O)cc(CN2CCCC2)c1O` here?
Answer: The growth was 10.5% (inactive).

Question: With `Cc1c(C(=O)OCCO)cc(-c2ccc(Cl)cc2)n1-c1ccc(Cl)cc1Cl` as the compound, how does the growth read?
Answer: The growth was 70.8% (inactive).

Question: With `CC(=O)n1cc(-c2c[nH]c3ccccc23)c(-c2ccc(Cl)cc2)n1` as the compound, how does the growth read?
Answer: The growth was 93.7% (inactive).

Question: For `COc1cc(C=C2C(=O)N(C)C(=O)N(C)C2=O)cc(CN2CCCCC2)c1O`, which growth is on record?
Answer: Its growth is 102% (inactive).

Question: With `O=C(CSc1nc2ccccc2c(=O)n1-c1ccccc1)Nc1ccc(C(=O)/C=C/c2ccc(Cl)cc2)cc1` as the compound, how does the growth read?
Answer: Its growth is 106% (inactive).

Question: Which growth does the source give for `CCCCN1CCN(c2ccc3nc(-c4ccc5nc(-c6ccc(OC)c(OC)c6)[nH]c5c4)[nH]c3c2)CC1` here?
Answer: Its growth is -71.2% (active).

Question: `CC(C)(C)c1ccc(C2CC(=O)C3=C(C2)Nc2ccccc2N(C(=O)c2ccccc2Cl)C3c2ccc(F)cc2)cc1` (stereo unspecified) was tested. Which growth did it give?
Answer: The growth was 38.6% (inactive).

Question: With `CCOC(=O)c1sc(-c2ccc(OS(=O)(=O)c3ccc(Br)s3)c(C=O)c2)nc1C` as the compound, how does the growth read?
Answer: Its growth is 55% (inactive).

Question: For `CC(=O)Nc1nc2c(s1)CCc1c-2cn(S(=O)(=O)c2ccccc2)c1-c1ccccc1`, which growth is on record?
Answer: The growth was 95.1% (inactive).

Question: For `Clc1ccc(Oc2ccc(Nc3ncnc4onc(-c5ccccc5)c34)cc2)c(Cl)c1`, which growth is on record?
Answer: The growth was 102% (inactive).

Question: With `CCN1C(=O)N(CC)C2Nn3c(s/c(=C\c4ccccc4F)c3=O)=NC21` (stereo unspecified) as the compound, how does the growth read?
Answer: The growth was 54.2% (inactive).

Question: `CCCCC1COc2cccc3c2N1C=C/C3=C\C(=O)N(C)c1ccccc1` (stereo unspecified) was tested. Which growth did it give?
Answer: Its growth is 75% (inactive).

Question: How did the growth turn out when `COC(=O)/C(=C\c1c(-c2ccccc2)[nH]c2ccccc12)S(C)(=O)=O` was run?
Answer: Its growth is 36.1% (inactive).

Question: `COC(=O)c1c2c(c(C)[n+]([O-])c1C)C(=O)C=C(NCc1ccccc1)C2=O` was tested. Which growth did it give?
Answer: Its growth is 14.1% (inactive).

Question: How did the growth turn out when `c1ccc(CNc2nc(Nc3ccccc3)nc3ccccc23)cc1` was run?
Answer: Its growth is -35.1% (active).

Question: `COc1ccc(/C=C/C(=O)c2c(C)nc3ccccc3c2/C=C/c2ccccc2)cc1O` was tested. Which growth did it give?
Answer: The growth was 75.2% (inactive).

Question: For `COc1ccc(OC)c(NC(=O)/C(C#N)=C/c2ccco2)c1`, which growth is on record?
Answer: The growth was 104% (inactive).

Question: How did the growth turn out when `COC(=O)/C(CCC=C(C)C)=C1\[C@@H](OC(C)=O)C[C@@]2(C)[C@H]1C[C@@H](O)[C@H]1[C@@]3(C)CC[C@H](NCCCNCCCCNCCCN)[C@@H](C)[C@@H]3CC[C@@]12C` was run?
Answer: Its growth is 19.9% (inactive).

Question: With `O=C1c2cc(Br)ccc2Oc2cc([N+](=O)[O-])ccc2N1c1ccc(I)cc1F` as the compound, how does the growth read?
Answer: Its growth is 113% (inactive).

Question: With `O=C(Nc1ccc(Br)cc1F)c1cc(I)ccc1O` as the compound, how does the growth read?
Answer: Its growth is 19.1% (inactive).

Question: `COc1ccc(-c2cn3c(C(=O)Nc4ccccc4Cl)c(-c4ccccc4)c4c3n2CCCC4)cc1` was tested. Which growth did it give?
Answer: Its growth is 91.6% (inactive).

Question: For `CSc1nc2c(c(=O)[nH]1)N=C1c3ccccc3C(=O)C1C(c1ccccc1)N2` (stereo unspecified), which growth is on record?
Answer: Its growth is 54% (inactive).

Question: `O=c1[nH]nnc2c1ncn2C1OC(CO)C(O)C1O` (stereo unspecified) was tested. Which growth did it give?
Answer: Its growth is 102% (inactive).

Question: `O=Cc1c(OCc2cnnn2CC(=O)Nc2ccc(Cl)cc2)ccc2ccccc12` was tested. Which growth did it give?
Answer: Its growth is 102% (inactive).

Question: How did the growth turn out when `O=C(c1nc2ccccc2[nH]1)C1[C@@H](c2cccc(O)c2)C2CC3CCCCC3N2[C@@]12C(=O)Nc1cc(Cl)ccc12` (stereo partly specified) was run?
Answer: Its growth is 45% (inactive).

Question: For `Nc1nc(N)c2c(n1)NC1(C=C(O)c3ccccc31)C1=C(N2)c2ccccc2C1=O` (stereo unspecified), which growth is on record?
Answer: Its growth is 108% (inactive).

Question: `COc1ccc(/C(C#N)=C/c2nc3c(N4CCOCC4)nc(Cl)nc3n2C)cc1OC` was tested. Which growth did it give?
Answer: Its growth is 15.1% (inactive).

Question: `COc1cccc2c1C=C1CCCCC3=Cc4c(OC)cccc4OC13O2` was tested. Which growth did it give?
Answer: The growth was 53.6% (inactive).

Question: For `COc1ccc(/C=C/C(=O)c2ccc(Nc3nc(NCCO)nc(Nc4ccc(Cl)cc4)n3)cc2)cc1`, which growth is on record?
Answer: Its growth is 79.2% (inactive).

Question: `O=NN(C(=O)NC1CCC(C(=O)O)CC1)C1CCC(C(=O)O)CC1` (stereo unspecified) was tested. Which growth did it give?
Answer: Its growth is 106% (inactive).

Question: `CN1CCN(Cc2ccc(NC(=O)c3cncc(C#Cc4nc(N)nc5[nH]ncc45)c3)cc2C(F)(F)F)CC1` was tested. Which growth did it give?
Answer: The growth was 94.3% (inactive).

Question: How did the growth turn out when `Nc1nc(-c2cnccn2)nn1-c1nc2ccccc2s1` was run?
Answer: The growth was 104% (inactive).

Question: How did the growth turn out when `CCOC(=O)c1cc2c(n1Cc1cc(OC)cc(OC)c1)-c1oncc1CCC2` was run?
Answer: The growth was 53.3% (inactive).

Question: `CCOC(=O)c1c(Cl)c2c(n1Cc1ccccc1)-c1oncc1CCC2` was tested. Which growth did it give?
Answer: The growth was 44.7% (inactive).
